Assay results taken from the supplement of paper PMC4466140.

Assays:
Test in all cases: SPOT peptide array binding signal intensity (averaged, normalized) (arbitrary units (background-subtracted, floor 0; scale differs between SH3 domains)); higher = stronger binding of the SH3 domain to the peptide
[1] = target: AgAbp1
How it was run: (§1)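 Four yeast species supplied the SH3 domains, which were expressed as GST fusions in E. coli BL21(DE3) and purified on glutathione Sepharose. Incubation with cellulose membranes carrying synthetic 15-mer peptides, cysteines exchanged for serines, ran overnight at 4°C at 10 μg/ml in TBS-based blocking buffer. Binding signal is reported as normalized, background-subtracted spot intensity averaged over replicates, in arbitrary units not shared between domains.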

[2] = target: AgBbc1
How it was run: as §1

[3] = target: AgBem1-D1
How it was run: as §1

[4] = target: AgBzz1-D1
How it was run: as §1

[5] = target: AgBzz1-D2
How it was run: as §1

[6] = target: AgCyk3
How it was run: as §1

[7] = target: AgFus1
How it was run: as §1

[8] = target: AgHof1
How it was run: as §1

[9] = target: AgHse1
How it was run: as §1

[10] = target: AgLsb1
How it was run: as §1

[11] = target: AgLsb4
How it was run: as §1

[12] = target: AgMyo5
How it was run: as §1

[13] = target: AgNbp2
How it was run: as §1

[14] = target: AgRvs167
How it was run: as §1

[15] = target: AgSho1
How it was run: as §1

[16] = target: AgSla1-D1-D2
How it was run: as §1

[17] = target: AgSla1-D3
How it was run: as §1

[18] = target: CaAbp1-D1
How it was run: as §1

[19] = target: CaAbp1-D2
How it was run: as §1

[20] = target: CaBbc1
How it was run: as §1

[21] = target: CaBem1-D1
How it was run: as §1

[22] = target: CaBzz1-D1
How it was run: as §1

[23] = target: CaBzz1-D2
How it was run: as §1

[24] = target: CaCyk3
How it was run: as §1

[25] = target: CaFus1
How it was run: as §1

[26] = target: CaHof1
How it was run: as §1

[27] = target: CaHse1
How it was run: as §1

[28] = target: CaLsb1
How it was run: as §1

[29] = target: CaLsb4
How it was run: as §1

[30] = target: CaMyo5
How it was run: as §1

[31] = target: CaNbp2
How it was run: as §1

[32] = target: CaRvs167
How it was run: as §1

[33] = target: CaRvs167-3
How it was run: as §1

[34] = target: CaSho1
How it was run: as §1

[35] = target: CaSla1-D1-D2
How it was run: as §1

[36] = target: CaSla1-D3
How it was run: as §1

[37] = target: ScAbp1
How it was run: as §1

[38] = target: ScBbc1
How it was run: as §1

[39] = target: ScBem1-D1
How it was run: as §1

[40] = target: ScBzz1-D1
How it was run: as §1

[41] = target: ScBzz1-D2
How it was run: as §1

[42] = target: ScCyk3
How it was run: as §1

[43] = target: ScFus1
How it was run: as §1

[44] = target: ScHof1
How it was run: as §1

[45] = target: ScHse1
How it was run: as §1

[46] = target: ScLsb1
How it was run: as §1

[47] = target: ScLsb2
How it was run: as §1

[48] = target: ScLsb3
How it was run: as §1

[49] = target: ScLsb4
How it was run: as §1

[50] = target: ScMyo3
How it was run: as §1

[51] = target: ScMyo5
How it was run: as §1

[52] = target: ScNbp2
How it was run: as §1

[53] = target: ScPex13
How it was run: as §1

[54] = target: ScRvs167
How it was run: as §1

[55] = target: ScSho1
How it was run: as §1

[56] = target: ScSla1-D1-D2
How it was run: as §1

[57] = target: ScSla1-D3
How it was run: as §1

[58] = target: SpAbp1-D1
How it was run: as §1

[59] = target: SpBbc1
How it was run: as §1

[60] = target: SpBzz1-D1
How it was run: as §1

[61] = target: SpBzz1-D2
How it was run: as §1

[62] = target: SpCyk3
How it was run: as §1

[63] = target: SpHof1
How it was run: as §1

[64] = target: SpHof1-2
How it was run: as §1

[65] = target: SpHof1-3
How it was run: as §1

[66] = target: SpHse1
How it was run: as §1

[67] = target: SpLsb1
How it was run: as §1

[68] = target: SpLsb4
How it was run: as §1

[69] = target: SpMyo1
How it was run: as §1

[70] = target: SpNbp2
How it was run: as §1

[71] = target: SpPex13
How it was run: as §1

[72] = target: SpRvs167
How it was run: as §1

[73] = target: SpSla1-D1-D2
How it was run: as §1

[74] = target: SpSla1-D3
How it was run: as §1

Measured: SPOT peptide array binding signal intensity

ATNVPVAPPPPPASL
339: [69]
2.25: [38] | [57]
468: [12]
0.5: [27]
2: [6] | [41] | [49]
18: [31]
27.5: [70]
27: [9]
4: [24]
23: [22]
1: [4] | [26] | [37] | [42]
2.75: [2]
8.75: [66]
0.25: [23] | [46]
161: [51]
13.8: [30]
1430: [50]
4.5: [16]
3: [8]
125: [60]
6.5: [33]
≤ 0: all other assays above
